PubChem BioAssay (Tox21)
“And” between values parts separate entries of the source, which are not always exact repeats. Identical values can stand only once. Results filed as inconclusive are left out. The source holds several records for some structures; these can differ, active in one and inactive in another. The source made the active and inactive calls. Calls come from the whole dose curve; as a rule, active = well fitted cell-killing curve with a large enough effect in the repeat runs; inconclusive = weak or mixed curves, or effect the other way; inactive = no such curve, though single readings can be large or run the other way.

Experiment: qHTS assay for identifying genotoxic compounds that show differential cytotoxicity against isogenic chicken DT40 cell lines with known DNA damage response pathways - Rev3 mutant cell line (AID 743014); note: nearly all actives have a fitted effect of over 55% in size
Settings: chicken DT40 Rev3-/- viability, CellTiter-Glo, 40 h; series mostly up to 68.4 µM; activity, negative = cytotoxicity: at the top concentration
From the text: National Center for Advancing Translational Sciences [NCATS]
NIH Chemical Genomics Center [NCGC]
U.S. Environmental Protection Agency [EPA]
National Institutes of Environmental Health Sciences [NIEHS]
National Toxicology Program [NTP]
U.S. Food and Drug Administration [FDA]
DNA repair pathways play a critical role in cellular homeostasis by repairing DNA damage induced by endogenous processes and xenobiotics. Isogenic chicken DT40 cell lines deficient in different DNA repair pathways can be used to identify genotoxic compounds and aid in characterizing the nature of the DNA damage induced. Two DNA repair-deficient cell lines with disrupted genes, Rad54/Ku70 or Rev3, were used to screen the Tox21 10K compound library. Possible genotoxicity was based on the presence of a significant increase in cytotoxicity in one or more of the DNA repair-deficient cell lines compared to that observed in the parental DNA repair-proficient cell line. CellTiter Glo viability assay (Promega, Madison, WI) was used to measure cell viability in these cells after compound treatment. This assay includes the data from the Rev3 mutant cell line.
Tox21 Assay Protocol Summary:
300 DT40 mutant cells in 5 uL/well were dispensed into white, solid-bottom 1536-well plates using a Multidrop Combi (ThermoFisher Scientific, Waltham, MA) dispenser. After the assay plates were incubated at 37 C/5% CO2 for approximately 0.5 hour, 23 nL of compounds dissolved in DMSO, positive controls or DMSO only was transferred into the assay plate by a pintool work station (Kalypsys, San Diego, CA). The assay plates were incubated at 37 C/5% CO2 for 40 hours. After 5 uL per well of CellTiter-Glo reagent was added into each well of the assay plates, the plates were incubated for 30 min at room temperature and the luminescence intensity of the plates was measured using a ViewLux (PerkinElmer, Shelton, CT) plate reader.
% is set by controls: 0 for no effect and ±100 for the full control effect; potency is the fitted concentration of half-maximal effect.

SMILES	Potency	activity, negative = cytotoxicity
S=c1[nH]c2ccccc2[nH]1	inactive	
CN(C)c1ccccc1	inactive	
Nc1ccc2ccccc2c1	inactive and 68.6 µM (active)	
CCOP(=S)(OCC)OP(=S)(OCC)OCC	inactive	
CNC(=S)S	inactive	
CN(C)P(=O)(N(C)C)N(C)C		3.05% (inactive)
O=[N+]([O-])/N=C1\NCCN1Cc1ccc(Cl)nc1	inactive and 8.41 µM (active)	
C=CC(Cl)CCl (stereo not given)		-1.04% [at 95 µM] (inactive)
N#CC(c1ccccc1)c1ccccc1	inactive	
c1ccc(C2CO2)cc1 (stereo not given)	inactive	
CCCCCCCC[N+](C)(CCCCCCCC)CCCCCCCC	433 nM (active) and 686 nM (active)	
CCN(CC)C(=O)C(C)Oc1cccc2ccccc12 (stereo not given)	54.9 µM (active) and 17.2 µM (active)	
ClCc1ccccn1	inactive	
CC1(C)C(C(=O)OC(C#N)c2cccc(Oc3ccccc3)c2)C1(C)C (stereo not given)		4.68% [at 95 µM] (inactive)
CCOP(=S)(OCC)SCn1c(=O)oc2cc(Cl)ccc21	32.9 µM (active) and 27.3 µM (active)	
COc1ccc(CO)cc1		1.88% (inactive)
CC[n+]1c(-c2ccccc2)c2cc(N)ccc2c2ccc(N)cc21	376 nM (active) and 841 nM (active) and 96.4 nM (active)	
Clc1ccccc1-c1nnc(-c2ccccc2Cl)nn1		-18.1% (inactive)
CCOP(=O)(O)OCC (tested in a mixture with another compound)	inactive and 85.6 nM (active)	
CN(C)c1nc(=O)n(C2CCCCC2)c(=O)n1C	inactive	

SMILES	Potency	activity, negative = cytotoxicity
CCC1(c2ccc(N)cc2)CCC(=O)NC1=O (stereo not given)	inactive	
CCOP(=S)(OCC)SCSC(C)(C)C	inactive	
COP(=S)(OC)Oc1ccc(S(=O)(=O)N(C)C)cc1	inactive and 24.3 µM (active)	
CCCCOCCOC(C)=O	inactive	
CC(O)CN(CC(C)O)CC(C)O (stereo not given)	inactive	
N#CCCCCC#N	inactive	
CC(C)(c1ccccc1)c1ccc(O)cc1	60.6 µM (active) and 17.2 µM (active)	
CC(C)CON=O	inactive	
CNC(=O)Oc1cccc2c1OC(C)(C)C2	inactive and 24.3 µM (active)	
Cn1c(-c2ccccc2)cc(-c2ccccc2)[n+]1C	2.73 µM (active) and 864 nM (active)	
Brc1ccc(Br)cc1		7.73% (inactive)
CC(C)(O)C(=O)Nc1ccc([N+](=O)[O-])c(C(F)(F)F)c1	49.5 µM (active) and 6.31 µM (active)	
CNC(=O)CSP(=S)(OC)OC	inactive	
C[C@]12CCC(=O)C=C1CC[C@@H]1[C@@H]2CC[C@@]2(C)[C@H]1CC[C@]2(C)O	26.6 µM (active) and 29.8 µM (active) and 26 µM (active)	
C=CC(=O)OCC(CC)(COC(=O)C=C)COC(=O)C=C	1.58 µM (active) and 3.06 µM (active)	
O=S(=O)(O)C(F)(F)C(F)(F)C(F)(F)C(F)(F)C(F)(F)C(F)(F)C(F)(F)C(F)(F)F	61.1 µM (active) and 48.6 µM (active)	
CC(C)=CC1C(C(=O)OCc2cccc(Oc3ccccc3)c2)C1(C)C (stereo not given)	inactive	
CCCCOCC1CO1 (stereo not given)	inactive	
CCOP(=O)(OCC)OCC	inactive	
ClC(Cl)(Cl)Br	inactive	
